gsp ag: gsp mutant agonism; gsp mutant cells, cAMP HTRF, 30 min; Potency, µM (titrated, usually from 76.9 µM), for the others: at the top dose activation (cAMP increase), usual class: activators; hit rate 0.13% among 340,000; AID 624287; active means well fitted activation curve with a large enough effect; inconclusive means small, poorly fitted or top-dose-only effect, or another doubt; inactive means no such curve, though single readings can be large or run the other way; cell line not stated here;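 further: phosphodiesterase inhibitor Ro 20-1724 added with compounds to block cAMP breakdown; potency means the concentration at half of the fitted maximal effect; nearly all actives have a fitted effect of over 60% in size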
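Cells stably selected in G418 were plated at 2000/well, grown 16-24 hr, then given compounds in DMSO with the PDE inhibitor […] (300 uM solution added) for 30 min at 37C; cAMP was read by HTRF.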
RXFP1 antag: blocks the human relaxin receptor RXFP1; AID 1259400; Q9HBX9; hit rate 0.59% among 350,000; activity change, negative = inhibition, % at 57.5 µM; HEK293-RXFP1, relaxin-stimulated cAMP HTRF, 30 min; hits give low values;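 active means activity change of -60% or lower, but not beyond a set lower limit; inconclusive means change between -60% and -40%, or beyond the set limit; inactive means change above -40%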; further: on the % scale 0 is the no-effect control and ±100 the full control effect
Target sequence (Q9HBX9 whole entry, looked up): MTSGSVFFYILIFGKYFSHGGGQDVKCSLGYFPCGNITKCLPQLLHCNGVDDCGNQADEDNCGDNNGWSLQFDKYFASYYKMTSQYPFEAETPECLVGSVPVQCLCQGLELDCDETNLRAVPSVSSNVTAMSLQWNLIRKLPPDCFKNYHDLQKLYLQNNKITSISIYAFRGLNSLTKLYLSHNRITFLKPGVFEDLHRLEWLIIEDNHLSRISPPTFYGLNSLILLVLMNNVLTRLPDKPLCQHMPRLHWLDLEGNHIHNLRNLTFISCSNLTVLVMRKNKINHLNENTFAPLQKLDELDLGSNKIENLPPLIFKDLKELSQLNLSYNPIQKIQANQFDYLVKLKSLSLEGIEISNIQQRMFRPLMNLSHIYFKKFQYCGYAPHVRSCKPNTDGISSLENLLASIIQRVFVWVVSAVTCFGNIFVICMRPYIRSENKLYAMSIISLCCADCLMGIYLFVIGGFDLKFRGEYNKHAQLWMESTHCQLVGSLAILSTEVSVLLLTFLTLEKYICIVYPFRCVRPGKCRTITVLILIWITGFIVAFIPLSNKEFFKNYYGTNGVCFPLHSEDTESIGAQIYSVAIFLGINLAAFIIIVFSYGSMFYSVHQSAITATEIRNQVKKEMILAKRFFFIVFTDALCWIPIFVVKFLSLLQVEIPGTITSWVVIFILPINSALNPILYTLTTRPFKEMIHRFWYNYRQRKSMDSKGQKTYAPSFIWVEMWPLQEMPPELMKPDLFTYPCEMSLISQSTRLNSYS
RXFP1 agonist: activates the human relaxin receptor RXFP1; AID 2676; Q9HBX9; HEK293T-RXFP1 cAMP TR-FRET, 30 min; response scale: percent of porcine relaxin response, buffer zero; Potency, µM (titrated, usually from 57.5 µM), for the others: at the top dose activation, actives largely listed as activators; hit rate 0.3% among 370,000; active means well fitted activation curve with a large enough effect; inconclusive means small, poorly fitted or top-dose-only effect; further: potency means the concentration at half of the fitted maximal effect; on the % scale 0 is the no-effect control and ±100 the full control effect; nearly all actives have a fitted effect of over 60% in size
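HEK293T cells stably expressing RXFP1 were pretreated with the PDE4 inhibitor Ro 20174, exposed to compounds for 30 min at 37C, lysed, and cAMP was read by TR-FRET. Data normalized to buffer (basal) and 29 nM porcine relaxin (100%).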
Akt phos inh: inhibitors of Akt phosphorylation; AID 651550; hit rate 0.32% among 360,000; Neuro2A IGF-stimulated pAkt S473 HTRF, 20 min; hits give low values; activity change, % for hits at 50 µM; in the data active means activity change below about -80%; inconclusive means mostly about -51% to -80%; further: on the % scale 0 is the no-effect control and ±100 the full control effect
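Neuro2A cells (4,500/well, DMEM with 0.5% FBS) were treated with compound at a single 50 µM final concentration, stimulated with 6 nM IGF for 20 min at 37 °C, and lysed. Phospho-Akt Ser473 was read by HTRF as 665/615 ratio ×10^4.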
gsp antagonist: antagonists of gsp mutant (McCune-Albright syndrome) | Potency, µM (doses to about 76.9 µM), for the others: at the top dose activity change, negative = inhibition, actives largely listed as inhibitors | gsp-mutant cells, cAMP HTRF, 30 min | hit rate 0.4% among 340,000; calls by dose curve; cell line not stated here;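 further: intracellular cAMP measured with PDE inhibitor Ro 20-1724 present during compound exposure; potency means the concentration at half of the fitted maximal effect; on the % scale 0 is the no-effect control and ±100 the full control effect; nearly all actives have a fitted effect of over 65% in size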
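HTRF cAMP read-out (cAMP-d2 plus anti-cAMP antibody-K in lysis buffer, 30 min RT). Before lysis, cells are exposed to compounds with […] for 30 min at 37C in DPBS containing Ca/Mg, BSA and Tween 20.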
* hit, by the source's call; i = inactive; ? = inconclusive; · = no result shown; ! = a repeat was not active; [ ] = dose if it differs, or a comment. Only some compounds are listed: those with a hit (about 1.2% of all), similar ones and a draw of the others.

SMILES | gsp ag | RXFP1 antag | RXFP1 agonist | Akt phos inh | gsp antagonist
CCc1ccc(NC(=O)CN(c2ccc(OC)cc2)S(=O)(=O)c2c(C)nn(C)c2C)cc1 | ? | -113.2* | -1.4% | i | -18.7%
O=C(CSCc1cnn(-c2ccccc2)c1-n1cccc1)NCc1cccc(Cl)c1 | · | ? | 16.3% | · | ·
COC(=O)c1c(SC)nc2ccccc2c1OCc1ccccc1C | · | · | 2.4% | · | ·
CCCCN(C)C(=O)C1CCC(CNS(=O)(=O)c2ccc(Cl)cc2)CC1 (stereo unspecified) | · | -19.5 | 0.7% | · | ·
CCCCN1C(=O)C2C(c3ccc(OC)cc3O)NC(CC(C)C)(C(=O)O)C2C1=O (stereo unspecified) | -8.1% | · | -0.4% | i | 8.91µM*
CC(=O)Nc1cccc(NC(=O)CSc2nc3c(c(=O)n(C)c(=O)n3C)n2C)c1 | 51.2%[15.4 µM] | 25.5 | 28.2µM* | i | 17.1%
Cc1ccc(C(C)(C)C)cc1S(=O)(=O)Nc1cccc(C(=O)N2CCN(c3ccccn3)CC2)c1 | -18.9% | ? | 0.6% | i | 39.8µM*
Cc1cccc(NC(=O)c2cc(=O)c3ccccc3o2)n1 | -8.2% | -4.0 | 2.2% | -116.0%* | -7.4%
CCOc1ccccc1C(=O)Nc1ccc(C(=O)c2ccccc2)cc1 | -13.2% | -1.8 | 4.1% | i | 25.1µM*
COc1ccccc1N(C(=O)CCl)c1cn(C(C)=O)c2ccccc12 | -2.5% | 3.0 | 0.0% | i | -5.6%
Cc1nn(CC(=O)N2CCN(c3cccc(C(F)(F)F)c3)CC2)c(=O)c2cccn12 | ? | -8.6 | 35.5µM*! | i | -0.4%
O=C(OCc1cccc([N+](=O)[O-])c1)c1cnccn1 | 5.62µM* | -0.2 | 22.4µM* | i | 15.9%
CCn1cc([N+](=O)[O-])c(C(=O)Nc2cc(C)on2)n1 | -2.1% | -3.5 | -0.1% | -112.8%* | 5.3%
COc1ccccc1CC(=O)Nc1ccc(-c2nnc(-c3ccco3)o2)cc1 | -21.8% | -5.8 | 2.5% | i | ?
CCn1c2ccccc2c2cc(/C=N/NC(=O)c3ccc(O)cc3)ccc21 | -21.3%[15.4 µM] | -23.1 | -0.3% | i | 28.2µM*
Cc1ccc(S(=O)(=O)C(C#N)c2nc3ccccc3nc2N2CC(C)OC(C)C2)cc1C (stereo unspecified) | 0.0% | 0.1 | 2.2% | i | 39.8µM*
Cc1nc2cccnc2n1-c1cccc(C(=O)N2CCN(c3ccc(Cl)cc3)CC2)c1 | · | ? | 13.5% | · | ·
O=C(CN1C(=O)COc2ccc(S(=O)(=O)N3CCCC3)cc21)NCCc1ccc(Cl)cc1 | · | -15.1 | 4.1% | · | ·
Cc1cccc(-n2c(=O)c3c(n4cnnc24)-c2ccccc2CC32CCCCC2)c1 | 28.2% | -21.3 | 0.9% | i | -2.8%[15.4 µM]
c1ccc2[nH]c(CSc3ncnc4c3oc3ccccc34)nc2c1 | 31.4% | -14.4 | 25.1µM* | · | 33.5%
COc1ccc(NC(=O)c2nnn(CC(=O)Nc3ccccc3OC)c2N)c(OC)c1 | -9.9% | -101.7* | 5.9% | i | 8.7%
Cc1cc(N2CCOCC2)nc(SCC(=O)OCc2ccccc2)n1 | 4.8%[15.4 µM] | -11.0 | 0.0% | i | 4.0%
CCc1cc2c(=O)c(-c3ccc4c(c3)OCCO4)coc2c(CN2CCCCC2C)c1O (stereo unspecified) | 13.8% | -5.6 | 3.6% | i | -30.4%
O=c1cc(NC2CCCCCC2)[nH]c(=O)[nH]1 | 4.5% | -9.1 | -1.5% | -112.0%* | -2.2%
O=c1[nH]c(SCc2n[nH]c(=S)n2-c2ccccc2)nc2sc3c(c12)CCC3 | 3.3% | -67.1* | 3.8% | i | 5.5%
SMILES | gsp ag | RXFP1 antag | RXFP1 agonist | Akt phos inh | gsp antagonist
O=C(O)Cn1c(=O)n(Cc2ccc(Br)cc2F)c(=O)c2ccc(Cl)cc21 | · | -23.7 | · | · | ·
Cc1cccc(N2CCN(c3ccc(C(=O)O)cc3NC(=O)c3cccc(Cl)c3)CC2C)c1 (stereo unspecified) | · | · | -2.0% | · | ·
O=C(O)/C=C/C(=O)Nc1ccc(Oc2ccccc2)cc1 | -3.5%[15.4 µM] | -17.4 | -1.7% | i | 11.5%
Fc1ccc(NC(=S)NC2CCN(Cc3ccccc3)CC2)cc1 | -0.8% | -6.0 | 0.3% | i | -3.1%
CC(CCc1ccccc1)NC(=O)COC(=O)c1ccc(S(C)(=O)=O)c([N+](=O)[O-])c1 (stereo unspecified) | 3.0%[15.4 µM] | -89.2* | -0.1% | i | ?
CCOc1cc(CNCCO)cc(Br)c1OCc1ccc(Cl)cc1Cl | 18.1% | -92.4* | 2.1% | · | 5.6%
O=C(Nc1nc(-c2ccc(F)cc2)cs1)c1cccc(N2C(=O)CCC2=O)c1 | -33.6% | -21.8 | 5.4% | i | ?
CCOc1cc(/C=C/C(=O)O)ccc1OCCOc1ccc(F)cc1 | 3.9%[15.4 µM] | -11.0 | 4.3% | i | ?
O=C(O)c1cc2nc(-c3ccc(F)cc3)cc(C(F)(F)F)n2n1 | 7.9% | -14.9 | 0.1% | i | -15.9%
O=C(Nc1cc(S(=O)(=O)N2CCOCC2)ccc1O)c1ccc(S(=O)(=O)N2CCCCC2)cc1 | -7.2% | 0.1 | · | i | 8.91µM*
Cc1cc(C)n(-c2cc(C(C)(C)C)nc3c(-c4ccc(Cl)cc4)cnn23)n1 | -49.2% | -10.3 | 0.3% | i | -5.5%
O=C(Nc1nc(-c2cc(F)ccc2F)cs1)c1cccc(N2C(=O)CCC2=O)c1 | -6.5% | -39.8 | -0.6% | i | 39.8µM*
CCn1cc(-c2cc(C(F)(F)F)n3nc(C(=O)O)cc3n2)c(C)n1 | 0.2% | -2.1 | 2.9% | -111.9%* | -5.9%
O=C(O)CCCCCN1C(=O)/C(=C/c2cn(-c3ccccc3)nc2-c2cccs2)SC1=S | ? | -25.0 | · | i | 35.5µM*
CCC1Sc2ccc(S(=O)(=O)N3CCN(c4ccccc4)CC3)cc2NC1=O (stereo unspecified) | ? | -66.9* | -0.4% | i | -19.6%
O=C(/C=C/c1ccccc1)N1CCN(Cc2cc(=O)n3nc(-c4ccccc4)sc3n2)CC1 | · | -6.7 | 2.9% | · | ·
Cc1ccc(C(=O)c2oc3ccccc3c2NC(=O)COc2ccccc2Cl)cc1 | · | · | 7.9% | · | ·
CCN(C(=O)CSc1nc(C)nc2sc(C)c(C)c12)C1CCS(=O)(=O)C1 (stereo unspecified) | ? | -0.1 | 1.0% | i | -12.9%
COCc1ccc(CN2CCCC(C(=O)Nc3ccccc3-c3ccc(OC)cc3)C2)o1 (stereo unspecified) | -29.4% | 27.0 | -1.2% | i | -6.6%
Cn1cc(C(=O)[C@@H]2CCc3nc[nH]c3C2)c2ccccc21 | · | 6.0 | · | · | ·
CCOC(=O)c1cc(-c2ccc(OC)cc2)nn1-c1ccc(C(=O)O)cc1 | -3.0% | -8.4 | -3.5% | i | 35.5µM*
O=C(Nc1ccc(F)cc1)C1COc2ccccc2O1 (stereo unspecified) | 31.6% | 0.4 | 0.8% | i | 6.1%
CC1C(=O)N(Cc2ccccc2F)c2ccccc2N1C(=O)c1c(F)cccc1F (stereo unspecified) | -19.3% | -10.5 | -1.0% | i | ?
C=C(CC)C(=O)c1ccc(OCC(=O)O)c(Cl)c1Cl | · | -71.3* | -3.3% | i | ?
